HCMV inh – inhibitors of human cytomegalovirus. HFF cells, HCMV-luciferase reporter, 72 h; active compounds read low. activity change, negative = inhibition, % at 57.5 µM. hit rate 4.5% among 410,000. AID 1259415; in the data active = activity change below about -60%; inconclusive = no clear call, values can overlap the other calls; inactive = above about -39%
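Steps: HFFs plated, 16 h 37C; compounds added; HCMV-luciferase added to MOI 1 PFU/cell; 72 h 37C; OneGlo reagent, 5 min room temperature; luminescence read, normalized to controls.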
FMDV inh – antivirals against foot and mouth disease virus | FMDV antiviral cell-based qHTS | Potency, µM (highest dose often 57.9 µM), for the others: top-dose activity change, negative = inhibition, usual class: inhibitors | hit rate 1.2% among 410,000; calls by dose curve; tested in HEK293T cells; also: read-out not given here; potency is read from the fitted curve at half-maximal effect; nearly all actives have a fitted effect of over 45% in size
MARV entry inh – Marburg virus entry inhibition | hit rate 1.8% among 300,000 | Potency, µM (series often up to 37.8 µM), without a hit: top-dose activity change, negative = inhibition, most hits filed as inhibitors | Marburg virus pseudotyped entry inhibition, cell reporter | AID 540276; calls by dose curve; tested in HEK293 cells; also: potency is read from the fitted curve at half-maximal effect
VACV Venus inh – inhibitors of vaccinia virus (Venus reporter) | Vaccinia virus Venus reporter expression, fluorescence | AID 720580 | hit rate 0.46% among 330,000 | Potency, µM (series often up to 36.5 µM), without a hit: top-dose activity change, negative = inhibition, most hits filed as inhibitors; calls by dose curve; tested in A549 cells; also: potency is read from the fitted curve at half-maximal effect; nearly all actives have a fitted effect of over 30% in size
VACV mCherry inh – inhibitors of vaccinia virus infection (mCherry reporter signal); AID 720579; Potency, µM (doses to about 36.5 µM), for inactives: top-dose activity change, negative = inhibition, most hits filed as inhibitors; hit rate 0.63% among 310,000; Vaccinia virus mCherry reporter infection, fluorescence; calls by dose curve; tested in A549 cells; also: potency is read from the fitted curve at half-maximal effect; nearly all actives have a fitted effect of over 35% in size
Lassa entry inh – blocks Lassa virus binding to or entry into cells; Lassa virus pseudotype entry inhibition, cell reporter; Potency, µM (titrated, usually from 37.9 µM), inactives show at the highest dose activity change, negative = inhibition, hits mostly inhibitors; hit rate 1.2% among 300,000; calls by dose curve; tested in HEK293 cells; also: potency is read from the fitted curve at half-maximal effect; nearly all actives have a fitted effect of over 50% in size
Starred values were filed as active, the others as inactive; [ ] = dose if it differs, or a comment. Shown are actives, neighbours in structure and some others; about 6.5% of the full set was active somewhere. % is scaled to controls: 0 for no effect and ±100 for the full control effect.

Screening O=C(c1ccc(Cl)c(S(=O)(=O)N2CCCCC2)c1)N1CCN(c2ccccc2)CC1 returned HCMV inh -77*, FMDV inh inconclusive, MARV entry inh inconclusive, VACV Venus inh -19%, VACV mCherry inh -9% and Lassa entry inh inconclusive.
`COc1cccc(/C=N/Nc2nc(Nc3ccccc3)nc(-n3nc(C)cc3C)n2)c1O` gave HCMV inh 59, FMDV inh -23%, MARV entry inh inconclusive, VACV Venus inh inconclusive and Lassa entry inh 16µM*.
Screening COc1ccccc1/C=C/C(=O)c1cc(Br)ccc1OC(=O)c1ccco1 returned HCMV inh 15, FMDV inh inconclusive, MARV entry inh inconclusive, VACV Venus inh inconclusive, VACV mCherry inh -14% and Lassa entry inh -6%.
Screening Cc1ccc(C)c(NC(=O)CCNS(=O)(=O)c2ccc3c(c2)CCCC(=O)N3)c1 returned HCMV inh -14, FMDV inh -16%, VACV Venus inh 0%, VACV mCherry inh 0% and Lassa entry inh 6%[46.1 µM].
`COc1ccc(C(=O)Nc2cc(C)nn2-c2nc3ccccc3[nH]2)c(OC)c1` gave HCMV inh -64* and FMDV inh -4%.
COCCN1Cc2cc3cc(C)ccc3nc2SC1=Nc1cccc(OC)c1 was read as HCMV inh 5 and FMDV inh -14%.
`C[C@H]1CC[C@H]2C(=O)N(Cc3ccc(Cl)cc3)C[C@H](O)CN2[C@H]1c1ccc(Br)cc1` gave MARV entry inh -2%[14.2 µM].
CC(=O)C(C)n1c(CN(C)Cc2ccccc2)nc2c1c(=O)n(C)c(=O)n2C (stereo not drawn) was read as HCMV inh -1, FMDV inh -16%, MARV entry inh inconclusive, VACV Venus inh -2%, VACV mCherry inh inactive and Lassa entry inh -7%[46.1 µM].
`CCN(CC)S(=O)(=O)c1cccc(C(=O)N/N=C/c2cccc(O)c2O)c1` gave HCMV inh -24, FMDV inh -5%, MARV entry inh inconclusive, VACV Venus inh inconclusive, VACV mCherry inh 10µM* and Lassa entry inh 13µM*.
For O=C(Nc1ccc(Cc2ccncc2)cc1)c1ccc(Cl)c([N+](=O)[O-])c1 the results were HCMV inh -21, FMDV inh 28µM*, MARV entry inh 0%, VACV Venus inh -12% and Lassa entry inh -28%.
Clc1cccc(-c2ccc(-c3nc4ccccn4c3NCc3ccccc3)cc2)c1 was read as HCMV inh -80*, FMDV inh -21%, VACV Venus inh inconclusive and VACV mCherry inh inconclusive.
`CCC1CN(C(=O)N2CCC(C(=O)N3CCN(c4cc(C)ccc4C)CC3)CC2)c2ccccc2O1` (stereo not drawn) gave HCMV inh inconclusive, FMDV inh 18µM*, VACV Venus inh inconclusive, VACV mCherry inh inconclusive and Lassa entry inh 7%[46.1 µM].
`CC(=O)Nc1ccc2nc(NC(=O)COc3ccccc3Cl)sc2c1` gave HCMV inh 71, FMDV inh 55%, MARV entry inh inconclusive, VACV Venus inh 2%, VACV mCherry inh -1% and Lassa entry inh 17%.
C[C@H](CO)N1C[C@H](C)[C@H](CN(C)S(=O)(=O)c2ccc(Cl)cc2)OCc2ccccc2-c2c(n(C)c3ccccc23)C1=O was read as HCMV inh -68*, FMDV inh -15%, VACV Venus inh inconclusive and VACV mCherry inh inconclusive.
Screening CC(C)(C)C(=O)C[n+]1ccc(C(N)=O)cc1 returned HCMV inh -2, FMDV inh 5%, MARV entry inh 14%, VACV Venus inh 4%, VACV mCherry inh -14% and Lassa entry inh 4%.
For Cc1cc(C)cc(NC(=O)C(=O)NCC(c2cccnc2)N2CCc3ccccc3C2)c1 (stereo not drawn) the results were HCMV inh -6, FMDV inh inconclusive, VACV Venus inh -19%, VACV mCherry inh -17% and Lassa entry inh 3%[46.1 µM].
`COc1cccc(/C=C/C(=O)c2ccc3c(c2)OCO3)c1OC` gave FMDV inh 26%, MARV entry inh -18%, VACV Venus inh inconclusive, VACV mCherry inh 13µM* and Lassa entry inh 14%.
Screening COc1ccc2oc(C(=O)N3CCc4ccccc43)c(C)c2c1 returned HCMV inh 60, FMDV inh inconclusive, MARV entry inh inconclusive, VACV Venus inh 16%, VACV mCherry inh -4% and Lassa entry inh inconclusive.
Screening COC(=O)[C@@H]1[C@H]2SC(C)(C)[C@H](C(=O)OC)N2C(=O)N1Cc1cc2ccccc2n1S(=O)(=O)c1ccccc1 returned VACV Venus inh -18% and VACV mCherry inh inactive.
For Cc1ccc(S(=O)(=O)CCSc2nccn2C)cc1 the results were HCMV inh 37, FMDV inh 22%, MARV entry inh 28%[46.1 µM], VACV Venus inh -9%, VACV mCherry inh -13% and Lassa entry inh 9%[46.1 µM].
Screening O=C(N/N=C/c1ccccc1Cl)c1[nH]c2ccc(Br)cc2c1-c1ccccc1 returned HCMV inh -18, FMDV inh -19%, MARV entry inh 2.5µM*, VACV Venus inh inactive, VACV mCherry inh inconclusive and Lassa entry inh inconclusive.
`CC(C)CN1C(=O)/C(=C/c2cccs2)NC1=S` gave HCMV inh -63*, FMDV inh -8%, MARV entry inh inconclusive and Lassa entry inh -7%.
CN(C)c1ccc(/C=C/C(=O)c2cccnc2)cc1 was read as HCMV inh 20, FMDV inh 10%, MARV entry inh inconclusive, VACV Venus inh -8%, VACV mCherry inh -7% and Lassa entry inh 22%[46.1 µM].
Screening O=C(O)Cn1cnc2c(OCc3ccccc3)ncnc21 returned HCMV inh 6, FMDV inh 0%, VACV Venus inh -6% and VACV mCherry inh -14%.
OCC[C@@H]1C[C@H](O)[C@@H](O)[C@]2(CCCO2)O1 was read as HCMV inh 11, FMDV inh -3%, VACV Venus inh 3% and VACV mCherry inh inactive.
For COc1ccc(-c2nc(SC)n(C)c(=O)c2C#N)cc1OC the results were HCMV inh -61*, FMDV inh -2%, MARV entry inh -11%[46.1 µM], VACV Venus inh -11% and Lassa entry inh 3%.
`O=C(c1ccncc1)N1CCC2(CCC(CNC(=O)C3(N4CCOCC4)CCCCC3)O2)CC1` (stereo not drawn) gave FMDV inh -4%, VACV Venus inh 10% and VACV mCherry inh 5%.
`CCOC(=O)CC(=O)CSc1nc2c(c(-c3cccs3)c1C#N)CCC2` gave HCMV inh -33, FMDV inh 10%, VACV Venus inh -7% and VACV mCherry inh inactive.
Screening C=CCN(CC=C)C(=O)c1cc2ccccc2c(=O)o1 returned HCMV inh -63*, FMDV inh -22%, MARV entry inh -3%, VACV Venus inh -15%, VACV mCherry inh inactive and Lassa entry inh 13%.

Screening data as filed in PubChem.
